Consider 17 compounds from PubChem BioAssay.

Assay [1] is described as follows: Wnt pathway potentiators raising nuclear beta-catenin – imaging, WNT3A-conditioned medium, mouse C2C12, NPC library, primary screen (AID 1117326; in the data active = nuclear beta-catenin stimulation mostly above about 4.2%, no sharp cut-off; inactive = mostly below about 10%; also: reference of the scale not given here). As to conditions: stronger effect = higher value.
Assay [2] is described as follows: stimulators of insulin release from INS-1E, primary screen, cell-based, 5 mM glucose, NPC library (AID 1117329;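 active = compound raises insulin release from rat beta cells at 5 mM glucose, no numeric limit stated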; also: reference of the scale not given here). As to conditions: rat INS-1E insulin secretion, at 10 µM, stronger effect = higher value.
Assay [3] is described as follows: growth inhibition of GSK3B-pretreated HCT116 cells – cell-based, CellTiter-Glo, 0.2 to 20 µM (AID 1117336;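 active = compounds lowering colon cancer cell viability after pretreatment blocking the GSK3B kinase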). As to conditions: HCT116 viability after GSK3B inhibitor, at 20 µM, stronger effect = higher value. A general note: Cellular ATP, detected with luciferase, serves as a proxy for viable cell number.
Assay [4] is described as follows: inhibition of endothelial tube formation, primary screen, imaging, VEGF stimulated, CD31 staining, tube area, NPC library (AID 1117340;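 active = compound that reduces growth-factor-driven endothelial tube area in a mixed cell culture, no cutoff stated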). As to conditions: VEGF-stimulated ADSC/ECFC co-culture, at 10 µM, stronger effect = higher value.
Assay [5] can be described thus: GLP1 release stimulators, primary, NCI-H716, NPC library (AID 1117341;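 active = compound raises GLP1 secretion from the human gut endocrine cells, with no numeric limit stated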; also: reference of the scale not given here). As to conditions: NCI-H716 cells, at 10 µM, stronger effect = higher value.
A short description of assay [6]: HCT116 colon cancer cell growth inhibition, primary screen, CellTiter-Glo luminescence, NPC library (AID 1117342). As to conditions: at 20 µM (top of the series).
Assay [7] can be described thus: reduced SW480 viability measured with CellTiter-Glo, NPC library, primary (AID 1117343;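 active = compounds that lower viability of the colon cancer cells in the luminescence readout, with no numeric limit stated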). As to conditions: CellTiter-Glo luminescence; at 20 µM (top of the series).
Assay [8] is described as follows: NPC library primary testing for decreased DLD-1 cell viability via CellTiter-Glo (AID 1117346;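 active = compounds that lower survival of DLD-1 colon cancer cells in the luminescence readout, no cutoff given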). As to conditions: DLD-1 viability, CellTiter-Glo luminescence; at 20 µM (top of the series).

Activity calls are given as the source filed them.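 The calls were made as follows, unless noted: active = compounds that lower survival of HCT116 colon cancer cells in the luminescence readout, no numeric limit stated; inactive = the rest.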

As to `C=CCN1C(=O)C(CC(C)C)NC1=S` (stereo not drawn), the nuclear beta-catenin stimulation in assay [1] (at 10 µM) is 0% (inactive); in assay [1] (stimulation, at 2 µM) it was 0.3%. The insulin secretion stimulation in assay [2] was -1.4% (inactive). For the same compound, the viability decrease in assay [3] is -1.7% (inactive). In addition, in assay [4], the tube area decrease was -6.4% (inactive). In addition, in assay [5], the GLP1 secretion stimulation was -4% (inactive). In addition, the inhibition of viability in assay [6] was -4.1% (inactive). For the same compound, the values for the viability decrease (inhibition) in assay [7] and in assay [8] were 2.8% (active) and -17.7% (inactive), respectively.

`Cn1c(O)c(N=NC(N)=S)c2ccccc21`: the nuclear beta-catenin stimulation in assay [1] (at 10 µM) is 2.5% (inactive); in assay [1] (stimulation, at 2 µM), 3.1%. Further, the insulin secretion stimulation in assay [2] is 2% (inactive). Also, the viability decrease in assay [3] was 13.8% (inactive). In addition, the tube area decrease in assay [4] is 28.1% (inactive). The GLP1 secretion stimulation in assay [5] is -3.5% (inactive). The inhibition of viability in assay [6] is 39.9% (inactive). Also, the results for the viability decrease (inhibition) in assay [7] and in assay [8] were 30.4% (inactive) and 12.2% (inactive), respectively.

In the case of `Cc1c(Cn2ccnc2)c2ccccc2n1CCC(=O)O`, the nuclear beta-catenin stimulation in assay [1] (at 10 µM) was 0.7% (inactive); in assay [1] (stimulation, at 2 µM), 2.7%. Further, the insulin secretion stimulation in assay [2] was -0.1% (inactive). Further, in assay [3], the viability decrease was 108% (active). Also, the tube area decrease in assay [4] is -6.9% (inactive). Besides, the GLP1 secretion stimulation in assay [5] was -1.3% (inactive). Besides, the inhibition of viability in assay [6] was 103% (active). Further, the results for the viability decrease (inhibition) in assay [7] and in assay [8] were 79.6% (active) and 60.9% (active), respectively.

As to `CCOC(=O)C(=O)CCCCCCl`, the nuclear beta-catenin stimulation in assay [1] (at 10 µM) was 0.6% (inactive); in assay [1] (stimulation, at 2 µM), -1.9%. The insulin secretion stimulation in assay [2] is 1.45% (inactive). In addition, in assay [3], the viability decrease is 12.3% (inactive). Besides, in assay [4], the tube area decrease was -8.5% (inactive). In addition, in assay [5], the GLP1 secretion stimulation was -1% (inactive). The inhibition of viability in assay [6] is 12.6% (inactive). For the same compound, the viability decrease (inhibition) in assay [7] was 11.4% (inactive); in assay [8], 0.1% (inactive).

For the compound `O=C1CC[C@H](C(=O)N2CCCCC2)N1`, the nuclear beta-catenin stimulation in assay [1] (at 10 µM) is 1.7% (inactive); in assay [1] (stimulation, at 2 µM) it was 1%. Moreover, the insulin secretion stimulation in assay [2] was 0.8% (inactive). The viability decrease in assay [3] is 8.8% (inactive). Moreover, in assay [4], the tube area decrease was 87.3% (active). In addition, the GLP1 secretion stimulation in assay [5] was 0.9% (inactive). Also, the inhibition of viability in assay [6] was 0.8% (inactive). Besides, the values for the viability decrease (inhibition) in assay [7] and in assay [8] were -22% (inactive) and 0.1% (inactive), respectively.

For `N[C@@H](CSCCCO)C(=O)O`, the nuclear beta-catenin stimulation in assay [1] (at 10 µM) is -1.1% (inactive); in assay [1] (stimulation, at 2 µM), 1.4%. Moreover, the insulin secretion stimulation in assay [2] is -0.6% (inactive). Further, the viability decrease in assay [3] was -4.55% (inactive). In addition, in assay [4], the tube area decrease was 1.7% (inactive). In addition, in assay [5], the GLP1 secretion stimulation was -0.3% (inactive). Also, in assay [6], the inhibition of viability is -17.6% (inactive). The values for the viability decrease (inhibition) in assay [7] and in assay [8] were 17.3% (inactive) and -1.1% (inactive), respectively.

Take `Nc1ccncc1N`: the nuclear beta-catenin stimulation was 0.2% (inactive) in assay [1] (at 10 µM) and 0.5% in assay [1] (stimulation, at 2 µM). Also, the insulin secretion stimulation in assay [2] was -0.7% (inactive). The viability decrease in assay [3] is -2.2% (inactive). The tube area decrease in assay [4] is -31% (inactive). In addition, the GLP1 secretion stimulation in assay [5] was 3.3% (inactive). Further, in assay [6], the inhibition of viability was 3.4% (inactive). The viability decrease (inhibition) in assay [7] is 7.7% (inactive); in assay [8], 6.9% (inactive).

With `CCCCCCCCCCCCOS(=O)(=O)O`, the nuclear beta-catenin stimulation was 2.3% (inactive) in assay [1] (at 10 µM) and 1.9% in assay [1] (stimulation, at 2 µM). Besides, the insulin secretion stimulation in assay [2] is 0.9% (inactive). Moreover, the viability decrease in assay [3] was -7.5% (inactive). For the same compound, the tube area decrease in assay [4] was 4.9% (inactive). Moreover, in assay [5], the GLP1 secretion stimulation is 15.2% (inactive). Further, the inhibition of viability in assay [6] is -7.97% (inactive). Moreover, the viability decrease (inhibition) in assay [7] was -57.7% (inactive); in assay [8] it was -12.9% (inactive).

On to `CC1(C)OC(=O)Nc2ccc(Br)cc21`, for which the nuclear beta-catenin stimulation in assay [1] (at 10 µM) was 3% (inactive); in assay [1] (stimulation, at 2 µM), -1%. Further, in assay [2], the insulin secretion stimulation is 6.1% (inactive). The viability decrease in assay [3] is 9.6% (inactive). In addition, the tube area decrease in assay [4] is 13.5% (inactive). The GLP1 secretion stimulation in assay [5] was -2% (inactive). In addition, in assay [6], the inhibition of viability was -4.8% (inactive). The viability decrease (inhibition) in assay [7] was 20.9% (inactive); in assay [8], 2.5% (inactive).

In the case of `NNC(=O)CP(=O)(c1ccccc1)c1ccccc1`, the nuclear beta-catenin stimulation in assay [1] (at 10 µM) was 1.5% (inactive); in assay [1] (stimulation, at 2 µM), 0.6%. Moreover, in assay [2], the insulin secretion stimulation is -2% (inactive). In addition, the viability decrease in assay [3] was -2.45% (inactive). For the same compound, in assay [4], the tube area decrease was 34.3% (inactive). In assay [5], the GLP1 secretion stimulation was 1.1% (inactive). Besides, in assay [6], the inhibition of viability is -12.6% (inactive). Also, the viability decrease (inhibition) in assay [7] is 10% (inactive); in assay [8], 7.2% (inactive).

On to `COC[C@@H](c1ccc(C(F)(F)F)cc1)N1CCN(C2(C)CCN(C(=O)c3c(C)ncnc3C)CC2)C[C@H]1C`, for which the nuclear beta-catenin stimulation in assay [1] (at 10 µM) was 2.4% (inactive); in assay [1] (stimulation, at 2 µM), 2.3%. Further, in assay [2], the insulin secretion stimulation was 2.8% (inactive). The viability decrease in assay [3] was -44.2% (inactive). Also, the tube area decrease in assay [4] is 32% (inactive). Also, the GLP1 secretion stimulation in assay [5] is 3.1% (inactive). Besides, the inhibition of viability in assay [6] is 11.1% (inactive). Further, the viability decrease (inhibition) is -3% (inactive) in assay [7] and 3.5% (inactive) in assay [8].

In the case of `CN1CC(=O)NC1=N`, the nuclear beta-catenin stimulation in assay [1] (at 10 µM) is -0.7% (inactive); in assay [1] (stimulation, at 2 µM), 1.5%. Moreover, the insulin secretion stimulation in assay [2] was 4.1% (inactive). Further, the viability decrease in assay [3] was -24% (inactive). In assay [4], the tube area decrease was 21.3% (inactive). Also, in assay [5], the GLP1 secretion stimulation is 0.9% (inactive). The inhibition of viability in assay [6] is -3.43% (inactive). Moreover, the viability decrease (inhibition) in assay [7] is -155% (inactive); in assay [8], -6.6% (inactive).

On to `Cc1c(C(C)C)c(=O)n(-c2ccccc2)n1C`, for which the nuclear beta-catenin stimulation in assay [1] (at 10 µM) was -0.3% (inactive); in assay [1] (stimulation, at 2 µM), -0.2%. In addition, in assay [2], the insulin secretion stimulation was -0.6% (inactive). In addition, in assay [3], the viability decrease is -2.5% (inactive). Further, in assay [4], the tube area decrease was -2.7% (inactive). Further, the GLP1 secretion stimulation in assay [5] is 0.4% (inactive). The inhibition of viability in assay [6] was -15.5% (inactive). The viability decrease (inhibition) was 36.6% (inactive) in assay [7] and 8.15% (inactive) in assay [8].

Regarding `CC(C)(Cc1c[nH]c2ccccc12)NCC(O)COc1ccccc1C#N` (stereo not drawn), the nuclear beta-catenin stimulation is 0.2% (inactive) in assay [1] (at 10 µM) and 0% in assay [1] (stimulation, at 2 µM). Moreover, the insulin secretion stimulation in assay [2] is 44.5% (active). In addition, the viability decrease in assay [3] is 84.6% (active). The tube area decrease in assay [4] was 12.6% (inactive). In assay [5], the GLP1 secretion stimulation was 3.9% (inactive). Also, the inhibition of viability in assay [6] was 87% (active). In addition, the viability decrease (inhibition) was 109% (active) in assay [7] and 49.7% (inactive) in assay [8].

As for `CCCCC/C=C\C/C=C\CCCCCCCC(=O)NC(C)c1ccccc1` (stereo not drawn), the nuclear beta-catenin stimulation in assay [1] (at 10 µM) is 0.2% (inactive); in assay [1] (stimulation, at 2 µM) it was 2.1%. Besides, in assay [2], the insulin secretion stimulation was 1% (inactive). Further, in assay [3], the viability decrease is 23.3% (inactive). The tube area decrease in assay [4] is -5.3% (inactive). The GLP1 secretion stimulation in assay [5] is 0.2% (inactive). For the same compound, in assay [6], the inhibition of viability was 52% (active). In addition, the results for the viability decrease (inhibition) in assay [7] and in assay [8] were 13.5% (inactive) and 3.3% (inactive), respectively.

Regarding `CC(CC(C#N)(c1ccccc1)C(C)C)N(C)C` (stereo not drawn), the nuclear beta-catenin stimulation in assay [1] (at 10 µM) is 2.7% (inactive); in assay [1] (stimulation, at 2 µM) it was 0.9%. Besides, the insulin secretion stimulation in assay [2] is 3.4% (inactive). For the same compound, the viability decrease in assay [3] is -53.4% (inactive). For the same compound, the tube area decrease in assay [4] was 1.3% (inactive). For the same compound, in assay [5], the GLP1 secretion stimulation is 0.5% (inactive). In addition, the inhibition of viability in assay [6] is -4.77% (inactive). In addition, the viability decrease (inhibition) in assay [7] was 14.5% (inactive); in assay [8] it was -20% (inactive).

Take `CCCCCCCCCCCCCCCCN`: the nuclear beta-catenin stimulation in assay [1] (at 10 µM) is 1.3% (inactive); in assay [1] (stimulation, at 2 µM), 1.3%. In addition, the insulin secretion stimulation in assay [2] was -2.4% (inactive). In addition, the viability decrease in assay [3] was 5% (inactive). The tube area decrease in assay [4] was 6.5% (inactive). The GLP1 secretion stimulation in assay [5] was 0.9% (inactive). Besides, in assay [6], the inhibition of viability was 5.9% (inactive). Also, the viability decrease (inhibition) in assay [7] is 4.5% (inactive); in assay [8] it was -6.6% (inactive).
